Experimental data from PubChem BioAssay AID2289 (National Center for Advancing Translational Sciences (NCATS), 2010).
Screen size: about 340,000 compounds; about 3,300 (0.97%) were called active. About 9% were inconclusive and are not listed. Calls come from the whole dose curve; as a rule, active = well fitted inhibition curve with a large enough effect; inconclusive = small, poorly fitted or top-dose-only effect, or effect the other way; inactive = flat fitted curve, though single readings scatter. Some of the results follow.

experiment: qHTS Assay for Modulators of miRNAs and/or Inhibitors of miR-21; conditions: HeLa miR-21-FLuc reporter, luciferase luminescence, 48 h; actives lower the signal; note: nearly all actives have a fitted effect of over 55% in size
How it was run: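 Using DMEM plus 10% FBS, HeLa miR-21-FLuc cells are incubated with test compounds (final up to about 40uM) for 48 hours; firefly luciferase signal is then imaged following reagent-mediated lysis.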
Potency is the fitted concentration of half-maximal effect.

Potency, active:
c1csc(-c2nc3ccccc3s2)c1 5.85 µM
CCOC(=O)c1oc2c(c1C)/C(=N/O)CCC2 11.7 µM
COc1cccc(C(=O)Nc2ccc3c(c2)OCO3)c1OC 2.07 µM
C/C(=N\Nc1nncc2ccccc12)c1ccc(OCC(=O)N(C)C)cc1 4.65 µM
CCOC(=O)NC(=O)CSc1nc(-c2ccc(C)c(C)c2)cn1-c1ccccc1 6.56 µM
O=C(NC(=S)NC1CCCCCC1)c1cncc(Br)c1 9.27 µM
CCOC(=O)c1sc2nc(-c3cccnc3)ccc2c1N 0.369 µM
O=C(Nc1ccccc1)OCCOc1ccccc1 3.69 µM
COc1ccc(NC(=O)CSc2nc(SC)ns2)cc1 6.56 µM
C=CCn1c(C)cc(C(=O)COC(=O)c2ccc(N)c([N+](=O)[O-])c2)c1C 1.85 µM
COc1cc(SC)ccc1C(=O)NCC1CCCCC1 10.4 µM
COc1ccc(NC(=O)CCCn2c(=O)c3cccn3c3ccccc32)c(OC)c1 2.07 µM
CN(Cc1nc(-c2cccc(Cl)c2)no1)C1CCOCC1 7.36 µM
COc1ccccc1C(=O)Nc1nc2cc3c(cc2s1)OCO3 0.736 µM
CN(C)c1ccc(CNc2nc(-c3ccco3)nn2S(C)(=O)=O)cc1 7.36 µM
NC(=O)NC(=O)C(Nc1ccc(N2CCCCC2)cc1)c1ccccc1 (centres undefined) 13.1 µM
CC1CCCCN1C(=O)c1cc2c(=O)n3ccccc3nc2s1 (centres undefined) 16.5 µM
Clc1c(-c2ccccc2)nc2ccccn12 5.21 µM
CC(C)(C)c1ccc(-c2noc(-c3ccno3)n2)cc1 1.17 µM
Cc1ccc(-c2nc(C#N)c(NCC3CCCO3)o2)cc1 (centres undefined) 13.1 µM
Cc1c(/C=C/C(=O)c2cccs2)cnn1C 14.7 µM
Cc1nn(C)cc1/C=C/C(=O)c1cccs1 13.1 µM
CC1CCCN(C(=O)c2cc3c(=O)n4ccccc4nc3s2)C1 (centres undefined) 14.7 µM
CN(c1cc(=O)n2ccccc2n1)C1CCCCC1 13.1 µM
O=C(CSc1nnc2sc3ccccc3n12)c1ccco1 16.5 µM
COc1cccc(Nc2nc(N)nc(C(F)(F)F)n2)c1 18.5 µM
CCc1ccc2oc(C(=O)Nc3nonc3CC)c(C)c2c1 2.93 µM
Cc1nc2ccccc2nc(C)c1=NOCc1ccc(Cl)cc1Cl 16.5 µM
Cc1ccc(-c2nc3ccccc3s2)cc1NC(=S)NC(=O)/C=C/c1ccco1 10.4 µM
Cc1ccccc1OCc1nc2ccccc2c(=O)n1/N=C/c1ccco1 10.4 µM
Cc1cc(Cl)c2oc(C(=O)N(C)Cc3ccon3)c(C)c2c1 4.65 µM
Cc1ccccc1CNC(=O)Cc1ccccc1[N+](=O)[O-] 5.21 µM
O=C(Nc1cc2c(cc1Br)OCCCO2)c1ccccc1 2.33 µM
O=c1oc2ccccc2cc1NCc1ccccc1O 10.4 µM
COc1ccc(-c2nnc(SCC(=O)Nc3cccc(F)c3)s2)cc1 13.1 µM
CC(C)(C)C(=O)Nc1ccc(-c2nc3ccc(NC(=O)C(C)(C)C)cc3[nH]2)cc1 0.414 µM
CCC(=O)Nc1cc(C(=O)OCC(=O)c2ccccc2)ccc1C 1.85 µM
CC(NC(=O)c1sc2ccccc2c1Cl)C1CCCO1 (centres undefined) 5.21 µM
CCCCOc1ccc(CSc2nncn2N)cc1 14.7 µM
CSc1nc(N)n2nc(-c3ccc(Cl)cc3)cc2n1 0.826 µM
O=[N+]([O-])c1ccccc1COc1ccc(Cl)c2cccnc12 0.293 µM
COc1ccc(/C=N/N=C2/SCC(=O)N2Cc2ccccc2)cc1 2.07 µM
O=[N+]([O-])c1ccccc1-c1nc(-c2ccc(Br)o2)no1 1.47 µM
COc1ccc(-c2cn3ccccc3n2)cc1[N+](=O)[O-] 2.33 µM
Clc1nc(-c2cccnc2)nc2scc(-c3ccccc3)c12 7.36 µM
Cc1cc(N/N=C/c2ccccc2Br)nc2ccccc12 13.1 µM
Cc1oncc1C(=O)Nc1ccc2ccccc2c1 7.36 µM
CCN(CC)c1ccc(N=Nc2nn(C)c(C)c2[N+](=O)[O-])cc1 0.736 µM
COCCNc1oc(/C=C/c2ccccc2)nc1C#N 2.07 µM
Cc1cc(C(=O)CSc2ccc3c(c2)OCCO3)c(C)n1C1CC1 7.36 µM
COc1ccc(-c2nc(C#N)c(NCc3ccco3)o2)cc1 9.27 µM
COc1cccc(/C=N/n2c(=O)[nH]c3ccccc32)c1OC 8.26 µM
CCOC(=O)c1sc2nc3c(cc2c1N)COC(C)(C)C3 1.17 µM
COc1ccc2nc(SCc3cccc(C)c3)nc(C)c2c1 7.36 µM
COc1cccc(/C=N/Nc2nc3ccccc3[nH]2)c1OC 2.93 µM
CCn1cnc2sc(-c3ccccc3)cc2c1=O 1.47 µM
CCOC(=O)Cc1ccc2sc(-c3ccccc3)nc2c1 1.17 µM
Cc1cccn2c1nc(=S)n2C(=O)c1ccco1 1.04 µM
Cc1cc(C)n2ncc(/C(N)=N/OC(=O)c3ccccc3F)c2n1 1.85 µM
O=C1/C(=C/c2ccc(O)c(O)c2)Oc2cc(O)ccc21 8.26 µM
Cc1ccsc1C(=O)OCC(=O)N1CCc2ccccc2C1 3.29 µM
C/C(=N/Nc1ccc(C(=O)O)cc1)c1ccc(O)c(O)c1O 18.5 µM
COc1ccccc1/C=C/C1=NC(=C\N(C)C)/C(=O)O1 14.7 µM
O=C(Nc1ccc2c(c1)OCO2)c1n[nH]c(=O)c2ccccc12 5.85 µM
O=C(CNC(=O)c1ccco1)Nc1ccc(Br)cc1 11.7 µM
S=C1c2ccccc2CN1c1ccccc1 9.27 µM
Cc1nc2sc(-c3ccccc3)cc2c(=O)n1/N=C/N(C)C 3.29 µM
O=C(Nc1ccc(NC(=O)c2cccs2)cc1)c1cccs1 5.21 µM
C/C(=N/Nc1ccccc1C(=O)O)c1cccs1 14.7 µM
O/N=C/c1cn(-c2ccc(Cl)cc2)nn1 13.1 µM
CN(C)c1ccc(N=Nc2cccc(F)c2)cc1 2.07 µM
CCOC(=O)/C=C/c1cnn(-c2ccccc2)c1 2.33 µM
CNc1ccccc1C(=O)OCC(=O)c1ccccc1 16.5 µM
CN1CCN(c2ccc(NC(=O)c3sc4ccccc4c3Cl)cc2)CC1 1.17 µM
CCOC(=O)c1c(C)c(C(=O)NCCc2ccccc2)c(C)n1C 11.7 µM
C/C(=N\NC(=O)c1nn(C)c(C)c1Br)c1cccc(NC(=O)c2ccoc2C)c1 3.69 µM
c1csc(-c2nn3c(C4COc5ccccc5O4)nnc3s2)c1 (centres undefined) 16.5 µM
Cc1cc(C)cc(C(=O)NC(=S)Nc2ccc3c(c2)OCCO3)c1 7.36 µM
CN(C)/C=C(/C(=O)c1ccc(Cl)cc1)S(=O)(=O)c1ccccc1 18.5 µM
Cc1cc(C)c2c(N)c(C(=O)NCC3CCCCC3)sc2n1 6.56 µM
CCOc1ccc(Nc2oc(Cc3ccccc3)nc2C#N)cc1 11.7 µM
Cc1cc(Cl)c2oc(C(=O)N(C)CC3CCOCC3)c(C)c2c1 14.7 µM
COc1ccccc1C(=O)Nc1nnc(SCC(=O)NC2CCCC2)s1 0.414 µM
CCOC(=O)c1cc2c(=O)c3cc(C)ccc3oc2nc1C 1.04 µM
CC12COC3(C(=O)Nc4ccc5ccccc5c4)CC1CCC32C (centres undefined) 7.36 µM
NC(=O)c1sc2nc(-c3cccnc3)ccc2c1N 18.5 µM
O=C(NCCc1ccccc1)Nc1ccc(Cl)cc1 1.65 µM
Cc1ccc(C(=O)Cn2cnc3ccccc3c2=O)cc1 5.85 µM
O=[N+]([O-])c1ccccc1/C=N/OCc1ccccc1 14.7 µM
O=C(c1ccc2c3n(nc2c1)-c1ccc(Cl)cc1CO3)N1CCOCC1 5.21 µM
Cc1ccc2c(c1)COc1c3ccc(C(=O)N4CCOCC4)cc3nn1-2 5.21 µM
O=C(Nc1ccc2c(c1)CCC2)C1COc2ccccc2O1 (centres undefined) 1.47 µM
Clc1cccc(CSc2ncn(-c3ccccc3)n2)c1 16.5 µM
Cc1c(C(=O)OC2CCC(C)CC2)[nH]c2c1C(=O)CCC2 (centres undefined) 0.464 µM
CC1CCC/C(=C\Nc2ccc(O)cc2)C1=O (centres undefined) 10.4 µM
Clc1ccccc1OCc1nnc(-c2ccccc2)o1 7.36 µM
Cc1cc(C)n(-c2cc(C(C)(C)C)nc3c(-c4ccccc4)cnn23)n1 2.61 µM
CC(=O)c1sc(NC(=O)c2ccccc2F)nc1-c1ccccc1 3.29 µM
O=C(O)c1ccc(/C=N/Nc2cccc(C(F)(F)F)c2)cc1 7.36 µM
Cc1cc(N(CCO)CCO)ccc1N=Nc1cc(F)ccc1F 9.27 µM
N#Cc1c(N2CCCC2)nsc1-c1ccccc1 16.5 µM
Cc1ccc2nc(-c3ccc(C)c(NC(=O)CSc4ccc(Cl)cc4)c3)oc2c1 2.07 µM
Cc1ccc(Cl)c(OCC(=O)N2CCc3ccccc3C2)c1 14.7 µM
Nc1c(C(=O)Nc2ccccc2Br)sc2nc(-c3cccs3)ccc12 7.36 µM
